FECH inh – blocks human mitochondrial ferrochelatase activity | AID 1671448 | hit rate 3.3% among 20,000 | P22830 | purified FECH, Ni-mesoporphyrin absorbance 550 nm | calls only at 10 µM (by protocol);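 active means enzyme reaction rate more than 3 SD below the solvent-only control wells on the same plate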;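 further: lower slope than DMSO wells means FECH inhibition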
Target sequence (P22830 whole entry, looked up): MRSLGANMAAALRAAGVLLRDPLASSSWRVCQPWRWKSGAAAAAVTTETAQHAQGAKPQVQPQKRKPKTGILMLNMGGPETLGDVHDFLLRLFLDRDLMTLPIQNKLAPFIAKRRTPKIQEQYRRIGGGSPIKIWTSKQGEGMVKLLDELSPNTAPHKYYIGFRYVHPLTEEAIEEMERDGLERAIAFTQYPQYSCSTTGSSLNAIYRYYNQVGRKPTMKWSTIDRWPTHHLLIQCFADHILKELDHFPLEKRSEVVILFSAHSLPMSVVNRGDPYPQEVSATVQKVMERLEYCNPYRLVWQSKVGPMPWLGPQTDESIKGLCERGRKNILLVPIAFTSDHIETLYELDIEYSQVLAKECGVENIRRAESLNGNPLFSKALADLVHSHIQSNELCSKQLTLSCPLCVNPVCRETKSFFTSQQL
Numbers without * were called inactive; i = inactive; + = active, no number. The sample as a whole holds a higher share of hits than the screen did.

SMILES | FECH inh
Cc1ccc(C2=CC(c3ccc(F)cc3)n3nc(NC(=O)c4ccccc4)nc3N2)cc1 (stereo unspecified) | i
CC(=O)c1ccc(NC(=O)CN2CCCN(Cc3cccc(C)c3)S2(=O)=O)cc1 | i
Cn1c(=O)c(C(=O)NCCCN2CCN(c3ccccc3F)CC2)nc2ccccc21 | i
CNC(=O)c1ccc(Cn2c(=O)c3cc(OC)c(OC)cc3n(CC(=O)NC3CCCC3)c2=O)cc1 | +
CCOc1ccccc1NCc1cc(=O)n2[nH]c(NCc3ccccc3Cl)nc2n1 | +
COc1ccc(Nc2nc(NCC3CCCO3)nc3c2cnn3-c2ccccc2)cc1 (stereo unspecified) | i
Cc1cccc(-n2c(CN3CCN(S(=O)(=O)c4cccs4)CC3)nc3cccnc32)c1 | i
CC(C)c1nc(CN(C)C(=O)C2CCCN2C(=O)C2CCCCC2)cs1 (stereo unspecified) | i
CCc1csc(CNC(=O)c2cc(C3CC3)[nH]n2)n1 | i
CCCNC(=O)C1CCN(c2ccc(-c3ccccc3)nn2)CC1 | i
Cc1ccc(Cn2c(CNC(=O)COc3ccccc3)nc3cccnc32)cc1 | i
Cc1ccc(C(=O)Nc2nc3n(n2)C(c2ccc(F)cc2)C=C(c2ccccc2)N3)cc1 (stereo unspecified) | i
CCc1c(C)nc2ncnn2c1Sc1ccc(NC(=O)c2c(OC)cccc2OC)cc1 | i
Cc1ccc(CN2CCN(CC(=O)Nc3ccccc3F)S2(=O)=O)cc1 | i
Cc1ccc(-c2cc(N3CCN(S(=O)(=O)c4ccc(Br)cc4)CC3)ncn2)cc1 | +
C#CCN(CC=C)C(=O)c1ccc(C(C)N2CCCCC2)o1 (stereo unspecified) | i
CC(=O)N1CCC(c2nc(CC(C)C)nn2-c2ccc3c(c2)OCO3)CC1 | i
CCc1cccc(C)c1NC(=O)CN1CCCN(Cc2cccc(C)c2)S1(=O)=O | +
Cc1cccc(C(=O)Nc2nc3n(n2)C(c2ccccc2Cl)C=C(c2ccccc2)N3)c1 (stereo unspecified) | i
CCC(=O)Nc1nc2n(n1)C(c1ccc(Cl)cc1)C=C(c1ccc(Cl)cc1)N2 (stereo unspecified) | i
CCCc1cc(=O)n2[nH]c(CNc3ccccc3)nc2n1 | +
COc1ccc(S(=O)(=O)NCc2nc3cccnc3n2C)cc1OC | i
CCCc1cc(=O)n2[nH]c(CNc3ccc(C)cc3)nc2n1 | +
CNC(=O)c1cc2n(n1)CC(C)(C(=O)NCc1ccc(F)cc1)N(C)C2=O (stereo unspecified) | i
CCCCOc1ccc(S(=O)(=O)N2CCN(c3nc(C)cc(Nc4ccc(OC)cc4)n3)CC2)cc1 | i
SMILES | FECH inh
CCS(=O)(=O)N1CCN(c2cc(-c3cccc(C)c3)ncn2)CC1 | +
CC(=O)Nc1ccc(S(=O)(=O)N2CCN(c3nc(C)cc(N4CCOCC4)n3)CC2)cc1 | i
CCCc1cc(Sc2ccc(NC(=O)Nc3ccc(Cl)cc3)cc2)n2ncnc2n1 | i
CC(=O)Nc1ccc2nc(CN(C)Cc3noc(C)n3)ccc2c1 | i
COc1ccc(-c2cc(=O)[nH]c(SCc3nc(-c4ccccc4C)oc3C)n2)cc1 | i
CC(C)CN(CC(C)C)c1ncc(NS(=O)(=O)c2ccc(F)cc2)cc1C(=O)O | i
CCCNCc1cc(=O)n2[nH]c(-c3ccc(C(C)(C)C)cc3)nc2n1 | i
Cc1ccc(C(=O)Nc2ccc(Nc3nc(C)cc(N(C)C)n3)cc2)cc1 | i
Cc1cccc(CN2CCN(CC(=O)Nc3ccc(C)cc3C)S2(=O)=O)c1 | i
COC(=O)c1cc2ccsc2n1CC(=O)Nc1ccccc1Cl | i
O[C@@H]1C[C@H]2CN(CCOc3ccc(Cl)cc3)C[C@H]2C[C@@H]1O | i
COc1ccccc1CNC(=O)c1nc[nH]c1C(=O)N1CCc2ccccc2C1 | i
Cc1cccc(N2CCN(C(=O)Cn3c(=O)c4cnc(-c5ccccc5)nc4n(C)c3=O)CC2C)c1 (stereo unspecified) | i
Cc1ccc(S(=O)(=O)N2CCC(CC(=O)NCc3ccccn3)CC2)cc1 | i
CCN1C(SCC(=O)NCc2ccc(C)cc2)=NS(=O)(=O)c2ccccc21 | +
COCCCn1ccnc1-c1ccc(C)c(F)c1C | i
O=C(CC1CCN(S(=O)(=O)c2ccccc2)CC1)NCCCN1CCN(c2ccccc2)CC1 | i
CNc1nc(C(=O)N2CCC(c3n[nH]c(=O)n3-c3ccccc3)CC2)cs1 | i
CCCNC(=O)Cn1c(=O)n(CC2CCC(C(=O)N3CCCC3)CC2)c(=O)c2sccc21 (stereo unspecified) | i
Cc1cc(C(=O)N2C[C@@H](N)C[C@H]2C(=O)NC(C)C)c(-c2ccccc2)o1 | i
CCCN(c1nc2nc(C)cc(C)n2n1)S(=O)(=O)c1ccccc1 | i
CCc1cccc(C)c1NC(=O)CN1CCCN(Cc2ccc(C)cc2)S1(=O)=O | i
CCc1cccc(NC(=O)CSc2cc(Oc3cc(C)cc(C)c3)ncn2)c1 | +

Screening results as filed in PubChem BioAssay.
